Molecules are shown by their SMILES. The panel holds about 79,000 compounds, 15% with a hit somewhere; the sample as a whole holds those more often. Values without a mark were called inactive. Active and inactive are the calls of the source. Cut-off read from the data, not from the text of the source: active = growth inhibition above about 70%; inactive = the rest.

The first assay is described as follows: NCI Yeast Anticancer Drug Screen. Data for the bub3 strain (AID 167). As to conditions: S. cerevisiae bub3 mutant strain, at 50.0 µM (retest, dose inferred, filed as 5.0), active compounds read high. A digest of the protocol: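 Mutant yeast screening strain plus compound; vehicle-treated cultures serve as the 0% inhibition reference.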
With `C/C(=N\NC(=S)SCc1ccccc1)c1ccccn1`, the growth inhibition was 95% (active).
Turning to `CC[C@@]1(O)C(=O)OCc2c1cc1n(c2=O)Cc2cc3c(N)cccc3nc2-1`, the growth inhibition was 1%.
Still for that read-out and setting: then `CN(C)c1ccc(Sc2ccc3nc(N)nc(N)c3c2)cc1`, with 43%; and `CC(=O)OCCOCNC(=S)N/N=C(\C)c1cnccn1`, with 67%; and `COc1ccc(C2c3cc4c(cc3OC(C)(O)C2C)OCO4)c(OC)c1` (configuration not stated), with 67%.
Regarding `COc1cc(C2SCC(=O)N2c2ccc(-c3ccc(-n4c(-c5ccccc5)nc5ccccc5c4=O)cc3)cc2)cc(OC)c1OC` (configuration not stated), the growth inhibition was 73% (active).
For the compound `COc1ccc(Br)c(C(=O)Sc2nnnn2-c2cccc(Cl)c2)c1`, the growth inhibition was 81% (active).
Take `O=C(NNc1ccnc2cc(Cl)ccc12)/C(=C\c1ccccc1Cl)NC(=O)c1ccccc1`: the growth inhibition was 80% (active).
For the compound `CSC(=S)Nc1cccc(C)n1`, the growth inhibition is 63%.
In the case of `O=C(/C=C\c1ccc(Cl)cc1Cl)c1cccs1`, the growth inhibition is 85% (active).
On to `COc1ccc(-c2cn(-c3ccc(I)cc3)c3ncnc(N)c23)cc1`, for which the growth inhibition was 72% (active).
For `CN(C)c1ccc(C(C#N)=C(C#N)C#N)cc1`, the growth inhibition was 77% (active).
`COc1cc(/C=C2\CCc3ccccc3C2=O)cc(OC)c1OC`: the growth inhibition was 86% (active).
Consider `CC(C)/C(Cl)=N\OC(=O)Nc1cccc(Cl)c1`, for which the growth inhibition was 88% (active).
Regarding `NNC(=O)CCc1ccc2ccc3ccccc3c2c1`, the growth inhibition was 54%.
Take `COc1ccc(/C(C)=N/OC(=O)c2c(-c3ccccc3Cl)noc2C)cc1CN1CCOCC1`: the growth inhibition was 97% (active).
Regarding `C=CC(C)(O)CCC1C(=C)C(O)CC2C(C)(C)CCCC12C` (configuration not stated), the growth inhibition is 80% (active).
The same measure, in the same setting: then `S=C(Nc1ccc(Cl)c(Cl)c1)SCc1ccc2c(c1)OCO2`, with 98% (active); and `S=C(Nc1ccc(Cl)cc1)SC1CCCCC1`, with 51%; and `Nc1nc(-c2cccnc2)cc(-c2cc(-c3cccnc3)nc(N)n2)n1`, with -5%.
Take `COC1=CC(=O)C2C(C1=O)C(c1ccc(Cl)cc1)[C@@H]2C` (some centres not stated): the growth inhibition is 99% (active).
On the same count and under the same terms, then `c1ccc(-c2nc3cccnc3s2)cc1`, with 43%.
Consider `O=[N+]([O-])c1cc(CCl)ccc1CCl`, for which the growth inhibition was 97% (active).
Take `COc1ccc(/C=C2\SC(=S)N(/C=C/c3nc4ccccc4[nH]c3=O)C2=O)cc1OC`: the growth inhibition was 4%.
On the same count and under the same terms, then `CCCN(CCC)CC(O)c1cc(-c2ccc(Cl)cc2)nc2c(C)c(Cl)ccc12` (configuration not stated), with 96% (active).
Regarding `O=C(Nc1ccccc1)OCCc1ccc(Cl)c(Cl)c1`, the growth inhibition is 83% (active).
Same read-out and setting: then `CC(O)C(O)C(O)C(/C=N\Nc1ccccc1)=N/Nc1ccccc1` (configuration not stated), with 43%; and `C#CCCCc1ccccc1`, with 79% (active).
On to `CC(=O)Cc1ccc[cH-]1.[Fe+2].c1cc[cH-]c1`, for which the growth inhibition was 15%.
For `Cc1cc(I)ccc1N`, the growth inhibition is 90% (active).
As for `CC(C)(CN1CCCCC1)C(=O)CC(SCCS(=O)(=O)O)c1ccc(Br)cc1` (configuration not stated), the growth inhibition was 56%.
As for `C[Si](C)(C)CNC(=O)OCc1ccccc1`, the growth inhibition is 93% (active).
`CC(C(=O)N1C(=O)N(C(=O)[C@H](C)C(O)c2ccccc2)[C@H](c2ccccc2)[C@H]1c1ccccc1)[C@@H](O)c1ccccc1` (some centres not stated): the growth inhibition was 90% (active).
For `Oc1cccc2c(Cl)ccnc12`, the growth inhibition is 100% (active).
On to `O=C1C=CC(=C(c2ccccc2)c2ccccc2)c2ccccc21`, for which the growth inhibition was 92% (active).
With `S=C(S)NN1CCOCC1`, the growth inhibition was 70% (active).

The assay is the same for the next values; noted with them: S. cerevisiae bub3 mutant strain, at 50.0 µM, active compounds read high.
`C/C(=N\NC(=S)SCc1ccccc1)c1ccccn1`: the growth inhibition is 87% (active).
Regarding `CC[C@@]1(O)C(=O)OCc2c1cc1n(c2=O)Cc2cc3c(N)cccc3nc2-1`, the growth inhibition was -0.65%.
On to `CN(C)c1ccc(Sc2ccc3nc(N)nc(N)c3c2)cc1`, for which the growth inhibition is 21.9%.
On to `CC(=O)OCCOCNC(=S)N/N=C(\C)c1cnccn1`, for which the growth inhibition is 75.3% (active).
For `COc1ccc(C2c3cc4c(cc3OC(C)(O)C2C)OCO4)c(OC)c1` (configuration not stated), the growth inhibition was 43%.
Consider `COc1cc(C2SCC(=O)N2c2ccc(-c3ccc(-n4c(-c5ccccc5)nc5ccccc5c4=O)cc3)cc2)cc(OC)c1OC` (configuration not stated), for which the growth inhibition is 71.7% (active).
Same read-out and setting: then `COc1ccc(Br)c(C(=O)Sc2nnnn2-c2cccc(Cl)c2)c1`, with 88.2% (active).
As for `O=C(NNc1ccnc2cc(Cl)ccc12)/C(=C\c1ccccc1Cl)NC(=O)c1ccccc1`, the growth inhibition was 85.8% (active).
Same read-out and setting: the same measure for `CSC(=S)Nc1cccc(C)n1`: 54%.
As for `O=C(/C=C\c1ccc(Cl)cc1Cl)c1cccs1`, the growth inhibition was 54.9%.
For `COc1ccc(-c2cn(-c3ccc(I)cc3)c3ncnc(N)c23)cc1`, the growth inhibition is 13.2%.
For the compound `CN(C)c1ccc(C(C#N)=C(C#N)C#N)cc1`, the growth inhibition is 83.4% (active).
Consider `COc1cc(/C=C2\CCc3ccccc3C2=O)cc(OC)c1OC`, for which the growth inhibition is 74.3% (active).
As to `CC(C)/C(Cl)=N\OC(=O)Nc1cccc(Cl)c1`, the growth inhibition was 82.3% (active).
`NNC(=O)CCc1ccc2ccc3ccccc3c2c1`: the growth inhibition is 37.2%.
In the case of `COc1ccc(/C(C)=N/OC(=O)c2c(-c3ccccc3Cl)noc2C)cc1CN1CCOCC1`, the growth inhibition was 58.8%.
In the case of `C=CC(C)(O)CCC1C(=C)C(O)CC2C(C)(C)CCCC12C` (configuration not stated), the growth inhibition was 73% (active).
For the compound `S=C(Nc1ccc(Cl)c(Cl)c1)SCc1ccc2c(c1)OCO2`, the growth inhibition was 88.2% (active).
Consider `S=C(Nc1ccc(Cl)cc1)SC1CCCCC1`, for which the growth inhibition was 83% (active).
As for `Nc1nc(-c2cccnc2)cc(-c2cc(-c3cccnc3)nc(N)n2)n1`, the growth inhibition was 6.3%.
As to `COC1=CC(=O)C2C(C1=O)C(c1ccc(Cl)cc1)[C@@H]2C` (some centres not stated), the growth inhibition was 90.8% (active).
In the case of `c1ccc(-c2nc3cccnc3s2)cc1`, the growth inhibition is -2.7%.
For the compound `O=[N+]([O-])c1cc(CCl)ccc1CCl`, the growth inhibition is 99.4% (active).
Regarding `COc1ccc(/C=C2\SC(=S)N(/C=C/c3nc4ccccc4[nH]c3=O)C2=O)cc1OC`, the growth inhibition is 70.3% (active).
The same measure, in the same setting: the same measure for `CCCN(CCC)CC(O)c1cc(-c2ccc(Cl)cc2)nc2c(C)c(Cl)ccc12` (configuration not stated): 97.4% (active); for `O=C(Nc1ccccc1)OCCc1ccc(Cl)c(Cl)c1`: 90.2% (active).
For `CC(O)C(O)C(O)C(/C=N\Nc1ccccc1)=N/Nc1ccccc1` (configuration not stated), the growth inhibition is 69.1%.
In the case of `C#CCCCc1ccccc1`, the growth inhibition was 39.9%.
`CC(=O)Cc1ccc[cH-]1.[Fe+2].c1cc[cH-]c1`: the growth inhibition was 72.5% (active).
Take `Cc1cc(I)ccc1N`: the growth inhibition was 86.8% (active).
The same measure, in the same setting: the same measure for `CC(C)(CN1CCCCC1)C(=O)CC(SCCS(=O)(=O)O)c1ccc(Br)cc1` (configuration not stated): 74.7% (active).
Take `C[Si](C)(C)CNC(=O)OCc1ccccc1`: the growth inhibition is 93.5% (active).
Regarding `CC(C(=O)N1C(=O)N(C(=O)[C@H](C)C(O)c2ccccc2)[C@H](c2ccccc2)[C@H]1c1ccccc1)[C@@H](O)c1ccccc1` (some centres not stated), the growth inhibition was 84.2% (active).
Turning to `Oc1cccc2c(Cl)ccnc12`, the growth inhibition was 92.8% (active).
As for `O=C1C=CC(=C(c2ccccc2)c2ccccc2)c2ccccc21`, the growth inhibition was 25.1%.
For the compound `S=C(S)NN1CCOCC1`, the growth inhibition was 96% (active).

These data come from PubChem BioAssay (NCI).
